{"source": "PubChem BioAssay AID493169", "about": "(National Center for Advancing Translational Sciences (NCATS), 2011)", "note": "Inconclusive results are not listed. A call without a number means that no potency is given here. Calls of active or inactive are those of the source. Calls come from the whole dose curve; as a rule, active = well fitted inhibition curve with a large enough effect; inconclusive = small, poorly fitted or top-dose-only effect; inactive = flat fitted curve, though single readings scatter. Potency is the fitted concentration of half-maximal effect."}
{"assay": "CHOP2 Reporter Counterscreen Assay for Inhibitors of Ubiquitin-specific Protease USP2a;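 note: activated enterokinase alone at 50 pM in a cell-free format rather than USP2a or CHOP2; nearly all actives have a fitted effect of over 55% in size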", "settings": "purified enterokinase, fluorogenic substrate, 485/531 nm; series mostly up to 38.3 µM", "procedure,_shortened": "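Cell-free counterscreen with pre-activated enterokinase alone (50 pM final) in 20mM Tris-HCl pH 8.0, 2mM CaCl2, 2mM beta-mercaptoethanol, 0.05% CHAPS; compound preincubation 30 min RT, reporter substrate 25nM final, fluorescence read after 10 min (Ex 485/Em 531).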"}
{"smiles": "O=C(Cc1cccs1)Nc1ccc(S(=O)(=O)N2CCCCC2)cc1", "Potency": "7.94 µM (active)"}
{"smiles": "O=C(NC(=S)N1CCCc2ccccc21)c1ccc([N+](=O)[O-])cc1", "Potency": "inactive"}
{"smiles": "N=C1/C(=C\\c2ccc(-c3cccc(Cl)c3)o2)C(=O)N=C2SC=C(c3ccccc3)N12", "Potency": "inactive"}
{"smiles": "Cc1cccn2c(=O)c3cc(C(=O)NCCN4CCOCC4)c(=N)n(CCN4CCOCC4)c3nc12", "Potency": "inactive"}
{"smiles": "Cc1ccc(C)n1NC(=O)c1ccccc1O", "Potency": "inactive"}
{"smiles": "O=[N+]([O-])c1ccc(Sc2nnnn2-c2ccccc2)c(Cl)c1", "Potency": "inactive"}
{"smiles": "C=CCn1c(O)c(C(CC)=NCCN2CCOCC2)c(=O)[nH]c1=O", "Potency": "inactive"}
{"smiles": "Cc1cc(/C=C2\\C(=N)N3N=C(c4ccco4)SC3=NC2=O)c(C)n1Cc1ccccc1", "Potency": "7.08 µM (active)"}
{"smiles": "COc1ccc(NC(=O)C2CC(=O)OC2c2ccccc2)cc1", "note": "(stereo not given)", "Potency": "inactive"}
{"smiles": "CCCCC1NC(C(=O)O)CS1", "note": "(stereo not given)", "Potency": "inactive"}
{"smiles": "CCNC(=S)N/N=C/c1cn(Cc2ccc(F)cc2)c2ccccc12", "Potency": "inactive"}
{"smiles": "Cc1cc(C(=O)NCc2ccco2)on1", "Potency": "inactive"}
{"smiles": "CCOC(=O)c1c(C)c(C(=O)O)n(C)c1C", "Potency": "inactive"}
{"smiles": "NC(=O)CC(NC(=O)Cc1ccc(Br)cc1)c1ccc(N2CCC(Cc3ccccc3)CC2)c([N+](=O)[O-])c1", "note": "(stereo not given)", "Potency": "inactive"}
{"smiles": "O=C(c1ccc([N+](=O)[O-])cc1)N(Cc1ccc(Cl)cc1)N1C(=O)CCCC1=O", "Potency": "inactive"}
{"smiles": "C[C@](N)(Cc1ccc(O)c(O)c1)C(=O)O", "Potency": "inactive"}
{"smiles": "COc1ccccc1NC(=O)N1CCN(c2ccccn2)CC1", "Potency": "inactive"}
{"smiles": "NC(=O)C[C@@H]1N[C@]2(C(=O)Nc3ccccc32)[C@@H]2C(=O)N(c3cc(C(F)(F)F)ccc3Cl)C(=O)[C@H]12", "Potency": "inactive"}
{"smiles": "CCOc1ccc(C(=O)c2ccc(OCC)c(N)c2)cc1N", "Potency": "inactive"}
{"smiles": "CCCn1nnc(NC(=O)c2cccc(OCC(C)C)c2)n1", "Potency": "inactive"}
{"smiles": "COCc1cc(C)nc(OCC(=O)N/N=C\\c2cc(C)n(-c3cccc(C(F)(F)F)c3)c2C)c1C#N", "Potency": "inactive"}
{"smiles": "COc1ccc(-n2c(=S)[nH]c3cc(C(=O)Nc4cc(OC)c(OC)c(OC)c4)ccc3c2=O)c(OC)c1", "Potency": "inactive"}
{"smiles": "O=C(NC12CC3CC(CC(C3)C1)C2)C1=COCCO1", "Potency": "inactive"}
{"smiles": "CC(=O)Nc1ccc(NC(=O)C2CCCN(S(=O)(=O)c3ccc(Cl)cc3)C2)cc1", "note": "(stereo not given)", "Potency": "inactive"}
{"smiles": "O=[N+]([O-])c1c(NCCO)cc(N2CCN(Cc3ccc4c(c3)OCO4)CC2)c2nonc12", "Potency": "inactive"}
{"smiles": "CCOc1ccc(S(=O)(=O)N(CC(=O)O)c2ccccc2)cc1", "Potency": "inactive"}
{"smiles": "CCOC(=O)C(=O)Nc1nc(-c2ccc3c(c2)CCN3C(=O)C2CC2)c(C)s1", "Potency": "inactive"}
{"smiles": "CCOc1ccc(NC(=O)c2cccc(-n3cnnn3)c2)cc1", "Potency": "inactive"}
{"smiles": "O=C(CCSCc1ccc(Cl)cc1)NCCc1ccccc1", "Potency": "inactive"}
{"smiles": "CCOc1ccc(NC(=O)N(CCCN2CCOCC2)Cc2cccnc2)cc1", "Potency": "inactive"}
{"smiles": "O=C1NCC(CN(c2ccccc2)c2ccccc2)O1", "note": "(stereo not given)", "Potency": "inactive"}
{"smiles": "N=c1sccn1CC(=O)Nc1ccc(S(=O)(=O)N2CCOCC2)cc1", "Potency": "inactive"}
{"smiles": "Cc1ccc(/C=C/S(=O)(=O)N2CCC(C(=O)O)CC2)cc1", "Potency": "inactive"}
{"smiles": "COc1cc(/C=C(/C(=O)c2cccs2)c2nc3ccccc3[nH]2)ccc1O", "Potency": "inactive"}
{"smiles": "COCCCNC(=O)C1CCN(c2nc(C)cc(C)n2)CC1", "Potency": "inactive"}
{"smiles": "Cc1ccc2[nH]c(=O)c(COC(=O)c3ccccn3)cc2c1", "Potency": "inactive"}
{"smiles": "O=C(N/N=C/C=C/c1ccccc1)c1ccncc1", "Potency": "inactive"}
{"smiles": "CCn1c(CN2CCOCC2)nnc1SCC(=O)Nc1ccc(C(C)=O)cc1", "Potency": "inactive"}
{"smiles": "CCc1cc2cccc(C)c2nc1SCC(=O)N1CCN(C(=O)c2ccco2)CC1", "Potency": "inactive"}
{"smiles": "COc1ccc(-c2[nH]ncc2/C=C(/C#N)C(=O)NC2CCCCC2)cc1", "Potency": "inactive"}
